SMILES strings stand for the structures. Screen size: about 310,000 compounds; about 17,000 (5.5%) were called active. Roughly 11% stayed inconclusive and do not appear here. The call rests on the fitted dose curve; in most records, active means well fitted inhibition curve with a large enough effect; inconclusive means small, poorly fitted or top-dose-only effect, or effect the other way; inactive means no such curve, though single readings can be large or run the other way. Many of the other results were omitted from the sample, so actives are more common in it than they were. Where a SMILES comes first, the peptide text is derived from it. [ ]: non-standard residue; d: D form. The star is where a group is joined. ξ: configuration not given here. Cbz = O=C(OCc1ccccc1)*; ξL = CC(C)CC(N)C(=O)O; ξP = O=C(O)C1CCCN1
On the % scale 0 is the no-effect control and ±100 the full control effect; potency means the concentration at half of the fitted maximal effect.

Sequence of Nuclear receptor ROR-gamma (Mus musculus) (P51450 whole entry, looked up, the tested form may be a part): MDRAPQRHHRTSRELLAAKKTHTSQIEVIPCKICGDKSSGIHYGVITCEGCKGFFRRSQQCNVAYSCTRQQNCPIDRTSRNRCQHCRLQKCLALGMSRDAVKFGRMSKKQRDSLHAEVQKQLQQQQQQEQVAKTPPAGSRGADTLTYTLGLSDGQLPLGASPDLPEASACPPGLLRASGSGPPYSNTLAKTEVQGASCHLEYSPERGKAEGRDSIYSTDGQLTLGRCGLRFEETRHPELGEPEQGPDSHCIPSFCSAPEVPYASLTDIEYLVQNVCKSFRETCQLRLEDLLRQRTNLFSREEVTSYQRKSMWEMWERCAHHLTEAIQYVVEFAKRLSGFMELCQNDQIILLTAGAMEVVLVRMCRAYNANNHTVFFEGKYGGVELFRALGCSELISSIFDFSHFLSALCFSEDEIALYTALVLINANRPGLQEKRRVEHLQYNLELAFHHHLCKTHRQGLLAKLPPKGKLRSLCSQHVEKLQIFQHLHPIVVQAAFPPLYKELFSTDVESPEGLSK

This test has as its target Nuclear receptor ROR-gamma (Mus musculus) (UniProt P51450). In words: qHTS for inhibitors of ROR gamma transcriptional activity. Further: nearly all actives have a fitted effect of over 60% in size. As to conditions: Drosophila S2 Gal4-RORgamma UAS-luciferase reporter, 20 h; series mostly up to 53.6 µM; activity change, negative = inhibition: at the top concentration. In outline:
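Drosophila Schneider cells stably carrying a metallothionein-driven Gal4 DBD–ROR gamma fusion and a UAS-Photinus luciferase reporter were exposed to compound for 1 hr, then induced with copper sulfate (700 uM final) for 20 hr at ambient temperature before luminescence reading.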
(In general: In qHTS, concentration-response curves come from the screen itself.)
Turning to `Cc1ccc(OCC(=O)NC(C)c2ccccc2)c([N+](=O)[O-])n1` (stereo unspecified), the “activity change, negative = inhibition” value was -4.48% (inactive).

As for `CC(=O)N1CCN(c2ccccc2NC(=S)NC(=O)c2cc3ccccc3o2)CC1`, the Potency is 11.2 µM (active).

Take `O=C(NNC1=NCCC1)c1cccc(S(=O)(=O)N2CCCCC2)c1`: the Potency is 12.6 µM (active). On to `Cc1ccc(S(=O)(=O)NC(=O)c2cccc(C)c2)cc1`, for which the “activity change, negative = inhibition” value is 0.442% (inactive). On the same count and under the same terms, for `CCCCNC(=O)C1CCC(=O)N1CCc1ccccc1` (stereo unspecified) the value was -0.936% (inactive). Same read-out and setting: for `Fc1ccc(NC(=S)N2CCc3[nH]c4ccccc4c3C2)cc1` the value was -5.26% (inactive); for `COc1ccccc1NC(=O)Nc1nnc(Cc2ccc(F)cc2)s1`, 7.65% (inactive). As to `Nc1nc(-c2ccccc2)cc(-c2ccccc2)n1`, the “activity change, negative = inhibition” value was -7.58% (inactive).

For the molecule `COc1ccc(C(=O)NC(=S)NNC(=O)c2c(-c3ccccc3)noc2C)cc1`, the Potency was 6.31 µM (active). As to `CC(=O)N1CCOc2ccc(S(=O)(=O)N3CCC(C(=O)Nc4ccccc4F)CC3)cc21`, the “activity change, negative = inhibition” value is 3.01% (inactive). On the same count and under the same terms, to `O=C(NC1CCCC1)C(c1ccco1)N(C(=O)c1ccco1)c1ccc(F)cc1` (stereo unspecified) belongs -1.35% (inactive); to `CCC1Oc2ccccc2N(CC(=O)NCCCN2CCN(CC)CC2)C1=O` (stereo unspecified), 1.84% (inactive). In the case of `Cc1cccc(NC(=S)NC23CN4CN(CN(C4)C2)C3)c1`, the “activity change, negative = inhibition” value is -15.1% (inactive). As for `COc1ccc(C(=O)C2CCCN(C(=O)c3cc(C)on3)C2)cc1F` (stereo unspecified), the “activity change, negative = inhibition” value is 11% (inactive). On the same count and under the same terms, for `CC(C)[C@H](NC(=O)N1CC(=O)Nc2ccccc21)C(=O)N[C@@H](Cc1c[nH]c2ccccc12)C(=O)O` the value was 8.13% (inactive); for `CC(NC(=O)c1ccco1)c1ccc2c(c1)OCO2` (stereo unspecified), -5.06% (inactive); for `CCOc1ccc(C)cc1S(=O)(=O)NC1CCCCCC1`, 1.67% (inactive). Still for that read-out and setting: for `CN1CCN(S(=O)(=O)c2ccc(NC(=S)NC(=O)C3CC3)cc2)CC1` the value was -18.3% (inactive); for `CC(=O)OC(C(=O)NC1CCCCC1)c1ccccc1` (stereo unspecified), -6.92% [at 10 µM] (inactive). As for `COc1cc(Cl)c(C)cc1NC(=O)CN1CCCCCC1`, the “activity change, negative = inhibition” value is 3.84% (inactive). Still for that read-out and setting: to `CSCC[C@H](NC(=O)N1CCn2c1nc1ccccc12)C(=O)NC1CCCCC1` belongs 0.349% (inactive); to `COc1ccc(/C=N/Nc2nc3ccccc3o2)cc1OC`, -33.2% (inactive). For the molecule `Cc1cc(C)n(-c2ccc(NC(=O)C3CCCCN3C(=O)c3cccs3)cc2)n1` (stereo unspecified), the “activity change, negative = inhibition” value was -11.8% (inactive). For the molecule `CCOc1ccccc1NC(=S)N1CCN(c2cccc(C)c2C)CC1`, the Potency is 6.31 µM (active). As to `Cc1sc2ncn(CC(=O)NCCCC(=O)NCc3ccc(F)cc3)c(=O)c2c1C`, the “activity change, negative = inhibition” value is 3.51% (inactive). Still for that read-out and setting: for `CC(C)(C)NC(=O)C(=O)NN=C1CCCCCCC1` the value was -6.76% (inactive). For the molecule `Cc1cc(N/N=C/c2ccccc2F)c2ccccc2n1`, the “activity change, negative = inhibition” value was -16.8% (inactive). As for `Oc1c(Br)cc(/C=N/NC(=S)NCC2CCCO2)cc1Br` (stereo unspecified), the Potency is 0.1 µM (active). Regarding `COc1ccc(C(=O)NC2CCN(C(=O)Nc3ccc(F)cc3)CC2)cc1`, the “activity change, negative = inhibition” value was -0.284% (inactive). Still for that read-out and setting: for `Cc1ccccc1N/N=C/c1ccc(N2CCOCC2)cc1` the value was 11.6% (inactive); for `COc1ccc2c(c1)C(NS(=O)(=O)OCC(Cl)(Cl)Cl)CCC2` (stereo unspecified), -9.1% (inactive); for `CN(C)/N=C/c1cn(-c2ccccc2)nc1-c1cccnc1`, 10.6% (inactive). `Cc1ccc(S(=O)(=O)N(C)CC(=O)NCCc2c[nH]c3ccccc23)cc1`: the “activity change, negative = inhibition” value was 35.1% (inactive). For `Cc1cc(C(=O)CCl)c(C)n1CC1COc2ccccc2O1` (stereo unspecified), the Potency is 10 µM (active). Consider `Cc1cccn2c(=O)c3cc(C(=O)NC4CCCCC4)sc3nc12`, for which the “activity change, negative = inhibition” value was 12.6% (inactive). As for `O=C(NNC(=O)C(O)c1ccccc1)NC1CCCCC1` (stereo unspecified), the “activity change, negative = inhibition” value was 11.9% (inactive). As for `CCCCNC(=O)c1cn(CC)c2cc(N3CCN(C(=O)c4ccco4)CC3)c(F)cc2c1=O`, the “activity change, negative = inhibition” value was 4.18% (inactive). Same read-out and setting: to `O=C(c1cnn(-c2ccc(Cl)cc2)c1)c1ccccc1O` belongs -38.1% (inactive); to `NC(=O)c1oc2ccccc2c1NC(=O)Cc1ccccc1`, -17.9% [at 1.91 µM] (inactive); to `CCOC(=O)C1CCN(C(=O)CN2C(=O)c3cccnc3Oc3ccc(C)cc32)CC1`, -7.07% (inactive). On the same count and under the same terms, to `O=c1ccc2cc(S(=O)(=O)NCCCc3ccccc3)ccc2[nH]1` belongs -6.85% (inactive); to `CC(=O)Nc1ccc(NC(=O)CN2CCCC(C)C2)c(Cl)c1` (stereo unspecified), 27.2% (inactive); to `COc1cc(CC(=O)N2CCC(n3nccc3NC(=O)C3CC3)CC2)cc(OC)c1OC`, -6.83% (inactive). The same measure, in the same setting: for `O=C(c1ccc(F)cc1)N1CCCC(C(=O)N2CCCCC2)C1` (stereo unspecified) the value was 1.02% (inactive). For `CC(C)CC(NC(=O)C1CCCN1C(=O)[C@@H](C)NC(=O)OCc1ccccc1)C(=O)NCC(N)=O` (stereo partly specified) (Cbz-[dA][ξP][ξL]G-NH2), the “activity change, negative = inhibition” value is -8.88% (inactive). Same read-out and setting: to `CC(=O)NCCc1nc2cc(NC(=O)c3ccccc3)ccc2n1C` belongs -25.2% (inactive).

As for `Brc1ccc(-c2csc(N/N=C/c3cccnc3)n2)cc1`, the “activity change, negative = inhibition” value is 9.48% (inactive). For `O=C(CCCCCn1c(=S)[nH]c2cc3c(cc2c1=O)OCO3)N1CCN(c2ccc(F)cc2)CC1`, the Potency was 4.47 µM (active).

As for `CCCc1ccc(-c2csc(NC(=O)Cc3cccs3)n2)cc1`, the Potency was 12.6 µM (active).

For the molecule `N#CC(C(=O)c1ccc(S(=O)(=O)N2CCCCCC2)cc1)c1nc2ccccc2[nH]1` (stereo unspecified), the Potency was 12.6 µM (active). Take `O=C(O)c1ccc2c(c1)C(=O)N(c1ccc(/C=C/C(=O)c3ccccc3)cc1)C2=O`: the “activity change, negative = inhibition” value was -43.4% (inactive).

Source of the values: PubChem BioAssay AID2551 (National Center for Advancing Translational Sciences (NCATS), 2010).
